Mot1-301 SUMO = SUMOylation pathway inhibition by Mot1-301 growth rescue. S. cerevisiae Mot1-301 growth rescue, ATP luminescence, 38.5C; percent above DMSO median, 100 means doubled. growth rescue, % at 18.8 µM. 320,000 compounds, 1% hits;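 active = every valid replicate shows activation above 250% relative to neutral control wells; inactive = the rest, any valid replicate at or below 250%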;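 also: OY570 slx delta 5 strain wells were the positive control but not used for scaling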
CASP6 VEID inh = inhibitors of human caspase-6; P55212; purified caspase-6, Z-VEID-R110 cleavage fluorescence; inhibition, % at 12.5 µM; 350,000 compounds, 0.53% hits; AID 686996;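 active = mean inhibition across replicates at least about 35%, with every replicate also reaching that limit, limit read from the data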;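 also: 0% = median of neutral control wells and 100% = no fluorescence left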
NSD2 HMT inh = blocks human histone methyltransferase NSD2. O96028. AID 743445. 310,000 compounds, 0.54% hits. inhibition, % at 12.5 µM. NSD2 peptide methylation, AlphaScreen, 120 min; in the data active = inhibition above about 50%
Glyco luc inh = blocks N-linked glycosylation in D54 reporter cells | D54 ERlucT glycosylation luciferase reporter, 24 h; percent of 100 nM tunicamycin response | reporter increase, % at 12.5 µM | 360,000 compounds, 0.23% hits | AID 588692;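 active = mean luciferase reporter signal, scaled so untreated is 0 and the glycosylation-blocking control 100, at or above a set limit in every replicate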;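 also: luciferase carries N-glycosylation sites so blocking glycosylation raises the light; 0% = median of neutral control wells and 100% = median of 100 nM tunicamycin wells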
CDK5 inh = blocks human CDK5/p35 kinase activity; inhibition, % at 10 µM; Recombinant CDK5/p35, ADP-Glo luminescence, 60 min; 330,000 compounds, 0.01% hits; Q00535+Q15078; AID 488839;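 active = highest replicate inhibition of at least 50% and at least 75% of replicates reaching 50%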;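 also: plate controls were DMSO neutral control for no effect and GW8510 at 10 µM for full effect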
Target sequence (Q00535 whole entry, looked up): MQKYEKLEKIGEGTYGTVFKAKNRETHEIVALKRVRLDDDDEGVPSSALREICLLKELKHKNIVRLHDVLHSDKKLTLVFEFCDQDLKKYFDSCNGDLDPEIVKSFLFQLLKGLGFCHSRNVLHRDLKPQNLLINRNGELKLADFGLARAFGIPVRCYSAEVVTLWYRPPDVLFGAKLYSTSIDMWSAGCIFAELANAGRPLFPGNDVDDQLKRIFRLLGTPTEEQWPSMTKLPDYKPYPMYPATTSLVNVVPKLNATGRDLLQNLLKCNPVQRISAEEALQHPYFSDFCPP
Target sequence (Q15078 whole entry, looked up): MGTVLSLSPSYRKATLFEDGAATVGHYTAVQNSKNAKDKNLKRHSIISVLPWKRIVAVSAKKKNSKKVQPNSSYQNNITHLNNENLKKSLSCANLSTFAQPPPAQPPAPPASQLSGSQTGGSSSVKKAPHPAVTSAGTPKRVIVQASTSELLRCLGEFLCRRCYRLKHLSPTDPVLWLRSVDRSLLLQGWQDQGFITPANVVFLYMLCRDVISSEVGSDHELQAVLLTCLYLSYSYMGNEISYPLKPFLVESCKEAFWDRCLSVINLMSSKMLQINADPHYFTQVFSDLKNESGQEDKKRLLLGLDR
ALR H2O2 inh = human ALR oxidase inhibition via reduced H2O2 | P55789 | purified ALR, DTT oxidation, H2O2 HRP-luminol luminescence | inhibition, % (concentration not given with the values) | 290,000 compounds, 3.8% hits | AID 485317;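 active = mean replicate inhibition above about 79%, with every replicate also reaching it, limit read from the data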
An asterisk follows results filed as active; i = inactive; u = inconclusive; x = not tested or not shown. In the library only some 3.9% were active in any assay of this set; here they are far more common.

SMILES	Mot1-301 SUMO	CASP6 VEID inh	NSD2 HMT inh	Glyco luc inh	CDK5 inh	ALR H2O2 inh
C[C@@H]1CN([C@@H](C)CO)C(=O)c2cccc(NC(=O)c3cnccn3)c2O[C@@H]1CN(C)S(=O)(=O)c1cccs1	x	-3	x	x	x	x
O=C(O)c1ccccc1Nc1ccccc1	-4	x	x	0	-1	99*
COCCCn1c(CCC(=O)O)ccc1-c1cccs1	121	x	7	1	0	98*
S=c1[nH]nc(-c2ccc(Br)cc2)n1-c1ccc(Br)cc1	5	0	3	0	3	u
O=C(O)c1ccc(/C=C/C(=O)c2ccc3c(c2)OCCCO3)cc1	73	5	1	23	1	97*
COc1ccccc1CNc1ccc(C(=O)O)cc1	-8	x	-3	0	2	-5
O=C(c1ccc2c(c1)OCO2)N1CCN=C1SCc1cccnc1	463	2	x	-1	-3	98*
CC(=O)N(C)Cc1ccc(C(=O)CSc2nnc(C3CC3)n2C2CC2)cc1	-16	1	1	1	1	46
COc1ccc(NC(=O)c2cccc(NC(=O)c3ccco3)c2)cc1	x	x	2	x	x	x
CCOC(=O)C1CCN(S(=O)(=O)c2cccc(-c3cn4cc(Cl)ccc4n3)c2)CC1	-16	x	-2	1	0	99*
CCNC(=O)C[C@@H]1CC[C@H]2[C@@H](COc3ccc(NC(C)=O)cc3C(=O)N2C)O1	x	1	x	x	x	x
NC(=O)CC(NC(=O)c1ccc(Br)cc1)c1ccc(N2CCCCCCC2)c([N+](=O)[O-])c1 (stereo unspecified)	-15	2	x	43*	1	4
COc1ccc2c(c1)C(=O)N1[C@H]3c4cc(Br)ccc4OC[C@@H]3[C@H](c3ccccc3)[C@]1(C)C(=O)N2	22	x	x	37*	0	-4
CC(=O)C1=C(c2ccccc2)NC(=S)NC1c1ccc(O)c(O)c1 (stereo unspecified)	13	21	5	2	1	99*
Cc1nc2ccccc2c(=O)n1/N=C/c1ccc(O)c(O)c1O	-7	19	x	1	2	98*
COc1ccc(S(=O)(=O)N(C)C[C@H]2Oc3ncc(/C=C/c4ccccc4)cc3C(=O)N([C@H](C)CO)C[C@@H]2C)cc1	x	0	x	x	x	x
CCCNC(=O)C1CCN(S(=O)(=O)c2ccc3nc4c(c(C(=O)O)c3c2)CCCCC4)CC1	x	2	x	1	-1	x
CCOC(=O)Oc1ccc2oc(=O)cc(C)c2c1	-15	x	-1	3	1	1
O=C1c2ccccc2C(=O)c2[nH]c(=O)[nH]c21	11	83*	35	-17	8	x
O=C(Cc1cccc2ccccc12)NN1C(=O)CSC1=S	-16	-2	4	0	-3	50
Cc1ccc(CNc2ccc(N3CCOCC3)c(Cl)c2)cc1	-8	0	1	0	1	35
Nc1cccc(-c2cnc3ccccc3n2)c1	-17	1	-2	-4	-4	99*
CCC(C)Nc1nc(-c2ccc3c(c2)NC(=O)CO3)cs1 (stereo unspecified)	-3	x	-1	-1	0	98*
O=C(c1ccc(CS(=O)Cc2ccccc2Cl)o1)N1CCN(C2CCCCC2)CC1 (stereo unspecified)	261	-1	3	-4	-2	98*
COc1ccc(/C=N/NC(=O)c2cccc(Br)c2)cc1CN1CCOCC1	3	0	1	0	-1	-12
Cc1noc(C)c1NC(=O)N(C)C[C@@H]1Oc2ccc(NS(=O)(=O)c3ccc(F)cc3)cc2CC(=O)N([C@@H](C)CO)C[C@@H]1C	x	-1	x	x	x	x
O=C(C[C@H]1C=C[C@@H](NC(=O)Nc2ccc3c(c2)OCO3)[C@H](CO)O1)NCCCN1CCOCC1	x	-5	x	x	x	x
S=c1[nH]nc(-c2ccco2)n1C1CCCCC1	-2	x	0	2	1	95*
CN(C)c1ccc2c(c1)[C@@H]1C[C@@H](CC(=O)NCc3cccc(F)c3)O[C@@H](CO)[C@@H]1O2	x	0	x	x	x	x
